The supplement of paper PMC6555819

Assays:
Assay in all cases: PBM binding z-score (relative to random genomic background probes); higher = stronger binding; sequences stand for … in GC…GCGATTGACAGCGTAGAATGAAGG
[1] = system: FXR:RXRa (NR concentration 270 nM, RXRa partner concentration 90 nM)
Procedure, shortened: (§1)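 The probes on custom Agilent 4×180K protein-binding microarrays were double-stranded, with 34-nt variable regions bearing direct-repeat seeds, single-nucleotide variants, half-site ablations and random human genomic background sequences. Incubation lasted 1 h with ligand-free nuclear receptor dimers in PBS pH 7.4, 2% milk, 0.02% Triton X-100, 1 mM DTT, 0.2 mg/mL BSA and 0.4 mg/ml salmon testes DNA. Antibodies against each partner (one per run) detected bound dimers, and fluorescence scans were regression-normalized. Binding z-scores take the random background probes as reference.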

[2] = system: LXRa:RXRa (NR concentration 270 nM, RXRa partner concentration 90 nM)
Procedure, shortened: as §1

[3] = system: LXRa homodimer (NR concentration 270 nM)
Procedure, shortened: as §1

[4] = system: LXRb:RXRa (NR concentration 270 nM, RXRa partner concentration 90 nM)
Procedure, shortened: as §1

[5] = system: LXRb homodimer (NR concentration 270 nM)
Procedure, shortened: as §1

[6] = system: PPARa:RXRa (NR concentration 270 nM, RXRa partner concentration 90 nM)
Procedure, shortened: as §1

[7] = system: PPARg:RXRa (NR concentration 180 nM, RXRa partner concentration 90 nM)
Procedure, shortened: as §1

[8] = system: PPARg:RXRa 270nM:90nM, anti-RXR (NR concentration 270 nM, RXRa partner concentration 90 nM)
Procedure, shortened: as §1

[9] = system: PPARg:RXRa 30nM:10nM, anti-RXR (NR concentration 30 nM, RXRa partner concentration 10 nM)
Procedure, shortened: as §1

[10] = system: PPARg:RXRa 90nM:30nM, anti-RXR (NR concentration 90 nM, RXRa partner concentration 30 nM)
Procedure, shortened: as §1

[11] = system: PPARg:RXRa DBDmut IVT, anti-RXR (DBD mutation: RXRa K156A/R161A, NR concentration 270 nM, RXRa partner concentration 90 nM)
Procedure, shortened: as §1

[12] = system: PPARg:RXRa IVT, anti-PPARg (NR concentration 270 nM, RXRa partner concentration 90 nM)
Procedure, shortened: as §1

[13] = system: PPARg DBDmut:RXRa IVT, anti-PPARg (DBD mutation: PPARg1 K132A/R137A, NR concentration 270 nM, RXRa partner concentration 90 nM)
Procedure, shortened: as §1

[14] = system: PPARg DBDmut IVT, anti-PPARg (DBD mutation: PPARg1 K132A/R137A, NR concentration 270 nM)
Procedure, shortened: as §1

[15] = system: PPARg homodimer (NR concentration 180 nM)
Procedure, shortened: as §1

[16] = system: PXR:RXRa (NR concentration 270 nM, RXRa partner concentration 90 nM)
Procedure, shortened: as §1

[17] = system: PXR homodimer (NR concentration 270 nM)
Procedure, shortened: as §1

[18] = system: RARa:RXR (NR concentration 270 nM, RXRa partner concentration 90 nM)
Procedure, shortened: as §1

[19] = system: RARa homodimer (NR concentration 270 nM)
Procedure, shortened: as §1

[20] = system: RARb:RXRa (NR concentration 270 nM, RXRa partner concentration 90 nM)
Procedure, shortened: as §1

Sequence	PBM binding z-score [1]	PBM binding z-score [2]	PBM binding z-score [3]	PBM binding z-score [4]	PBM binding z-score [5]	PBM binding z-score [6]	PBM binding z-score [7]	PBM binding z-score [8]	PBM binding z-score [9]	PBM binding z-score [10]	PBM binding z-score [11]	PBM binding z-score [12]	PBM binding z-score [13]	PBM binding z-score [14]	PBM binding z-score [15]	PBM binding z-score [16]	PBM binding z-score [17]	PBM binding z-score [18]	PBM binding z-score [19]	PBM binding z-score [20]
GCTAGCAGGCCATTTGGGTTACTCAATGACGGGC	-0.367	-0.587	-0.387	-0.709	-0.959	0.0439	0.457	-0.378	-0.68	-0.152	0.933	0.903	-0.422	-0.474	-0.558	-0.229	-0.482	0.178	-0.714	0.189
CGTCAAAGTTCAAGGTAACGTAACAGAAAGCAGC	6.65	5.73	2.59	3.46	1.01	4.81	4.45	5.18	2.02	3.97	0.893	2.47	1.4	0.701	2.19	4.2	2.44	3.28	1.04	5.17
GCATATAGGTAATACAAGGTGAAATTCCGATTGT	1.74	2.2	0.342	0.712	-0.117	1.67	1.51	0.952	0.515	0.795	3.71	2.81	0.826	1.54	0.323	0.55	0.0431	1.17	0.97	0.349
ATCGAAAGGTCGACGAGGTGACTATACACCGTTT	4.76	3.44	0.283	3.17	0.252	4.53	3.26	3.2	1.22	2.33	1.03	2.4	1.08	0.608	1.89	3.44	0.829	3.99	0.449	4.01
CCTACTGTGCCAAAGGTCATTGATTCCAATGCTC	5.48	5.82	5.32	5.34	2.14	6.17	11.4	9.67	9.47	10.3	5.24	5.97	0.578	0.496	4.4	5.42	2.77	5.77	2.56	4.63
CCTTACGGGTGACTGACAGGTTATAGCATTTGGA	0.488	0.771	-0.154	0.347	-0.474	1.2	0.53	0.218	0.1	-0.0326	1.95	1.09	0.0764	-0.581	0.697	0.299	-0.0252	0.82	0.181	0.546
CCTACTGGGCCACGAAAGGTCATTTATTCAGTGA	3.85	5.32	6.04	4.6	1.31	4.47	4.58	4.66	1.87	4.02	5.5	5.64	-0.2	-0.0827	2.68	5.07	2.29	4.64	1.05	3.78
ATCGAAAGCTCGAAGGTGAGTATACCCACCCGAA	-0.601	-0.626	-0.677	-0.458	-0.832	-0.531	0.476	-0.226	-0.209	-0.372	-0.94	-0.157	0.15	-0.14	-1.31	-0.547	-0.343	-0.558	-0.499	0.055
CGAACGAGGGCATGAGTTAATAGCAAATGCCGAT	0.396	0.206	-0.633	0.117	-0.921	1.49	1.64	1.98	0.666	1.58	2.98	2.1	-0.0604	0.0299	-0.39	0.548	0.0291	0.254	-0.352	1.89
CCTACTGGGCCAAAAACGTCATTGATGCCGATAA	-0.178	-0.282	-0.294	-0.357	-0.478	0.119	0.525	1.02	-0.141	0.509	2.89	2.22	-0.472	-0.737	0.2	-0.35	-0.449	-0.17	-0.624	-0.163
TCTATTAGTTGATTAGCGCAACCGAAACAGCGGA	0.828	0.894	0.314	0.663	0.632	0.774	0.0474	2.11	3.89	2.97	2.41	0.138	0.332	0.505	1.14	0.438	0.358	0.258	1.03	0.252
ATCACTAGGTAACCAAGTTCAGTGAATGCCGAAC	0.163	0.618	0.625	0.415	-0.134	1.42	1.82	1.3	0.47	0.739	4.99	4.16	1.62	0.399	0.811	2.06	1.73	0.23	0.365	1.01
CCTACTGGGCCATCAGGTCATGGATATCAACGTT	1.24	1.22	0.743	1.49	-0.453	3.14	3.59	4.15	1.85	3.37	4.54	5.33	1.99	0.266	1.85	1.58	0.00422	2.45	-0.165	2.31
TCTTGTAGATCTAAGGTTAAGAAAGCCGAAGCCT	0.97	0.808	0.287	1.16	-0.127	1.98	1.85	3.71	3.41	4.08	1.71	0.863	0.224	-0.213	0.385	0.921	-0.35	1.55	-0.0766	0.9
